Data on 69 sequences can be found in PubChem BioAssay AID1508600 (Functional Genomics Laboratory (NCATS/FGL), 2020).

Among all 53,000 sequences or so, about 3,700 (7%) were called active.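 The calls were made as follows: active = gene knockdowns whose robust z-score for IL-1 alpha signal is at least 2 or at most -2, so actives lie on both sides; inactive = the rest.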 Many of the other results were omitted from the sample, so actives are more common in it than they were.

The assay can be described thus: Components of the Cytosolic LPS Sensing Pathway: Gene Identification via Genome-wide siRNA Screen.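 Also: robust z of the log signal after scaling to non-targeting control siRNA wells of the plate.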 The settings on record: RAW264.7 macrophages, IL-1a HTRF, actives lie on both sides, screened at 100 nM (by protocol), cells primed 5 h with Pam3CSK4 first. The gist of the method:
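Supernatant IL-1a by HTRF from RAW264.7 cells primed with Pam3CSK4 (5 hours) and transfected with LipidA (24 hour) after 48h siRNA knockdown at 100 nM; cell viability checked with CellTiter-Glo.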
On the technique in general: Time-resolved FRET reads energy transfer from a long-lived donor to a nearby acceptor.
In the case of UGUUCCUAGGUCAGCUACUTT against Olfr1200, the z-score was -1.54 (inactive).

Regarding GGAUAACUCUUUCAAAGACTT against Lrit2, the z-score is 0.768 (inactive).

In the case of GGUGUUUAAUAAUGUUGUCTT against Olfr976, the z-score is -0.27 (inactive).

With GGAAAGCUUCAGAAUCUAATT against Bckdk, the z-score is -0.365 (inactive).

Take GACUCUUGUCCCAAGUGUUTT against Bloc1s4: the z-score is 0.144 (inactive).

For GGUUUUUGGGAAUUGGCUUTT against Sfxn5, the z-score is -0.0222 (inactive).

Turning to GCUGAUCAGAGACCAUUACTT against Cmss1, the z-score is -2.26 (active).

For the sequence GCGGCACUUUAUCAUUAUCTT against Hint3, the z-score was 0.398 (inactive).

For GGAUCAAAAACACAUACUUTT against Adgre4, the z-score was 2.37 (active).

Consider CCAGGUGAAAACCAGGAUATT against Olfr205, for which the z-score is 0.925 (inactive).

On to GGAUCAGGAGCUGUUUGGATT against Adamtsl4, for which the z-score was 1.05 (inactive).

For the sequence CCUCGUAUUAGAUGAUGCATT against Snrpe, the z-score was -2.79 (active).

Consider GGAGGAAAAGGCUUUUCGATT against Ccdc70, for which the z-score was 1.04 (inactive).

In the case of GCUACAUAAUUCCGAAGUUTT against Fmr1, the z-score is 2.23 (active).

On to GGCAGAAGCCUAAAACGGUTT against Nudt2, for which the z-score is 0.00394 (inactive).

Consider GGUGGUUAUUUAUUGGUGATT against Sp6, for which the z-score was -0.272 (inactive).

For the sequence GGAGUGGCUAUGUUUUCGATT against Hrg, the z-score was 0.658 (inactive).

Turning to GCCUGUCUGCCUUUGCUUCTT against H4c9, the z-score was 2.47 (active).

In the case of GUGCAUUGUCUUUUGUAGATT against Olfr1095, the z-score was -0.753 (inactive).

In the case of GCCUGUGCAAAAAGUAGGGTT against Grasp, the z-score was -0.0182 (inactive).

Consider GGCGGUUCAAAUGUCCUCATT against Fut2, for which the z-score is -2.02 (active).

Take CCCUAUUAGUGGAAGCAUGTT against Zfp738: the z-score was -1.94 (inactive).

As for GGUUUACUUCCCAUACCUGTT against Pold1, the z-score was 0.701 (inactive).

As to GAUGCCUUUUAUGGGUGCATT against Olfr61, the z-score is 0.0552 (inactive).

As to GGACGAGAAUCAAGAGCAGTT against Cdkn1c, the z-score is -0.0249 (inactive).

For GGACUUAUCUCAUCCAAGATT against Gm9946, the z-score is 0.39 (inactive).

Regarding GGAGGUGAACAGAUCUCACTT against Fubp1, the z-score is 0.391 (inactive).

Regarding GGGCUCUACUAUUUUUUUUTT against Polh, the z-score was -2.68 (active).

Turning to GGAUCUUCUUCUAUCAGUCTT against Ncf4, the z-score was 0.487 (inactive).

Take GGUCUACAACCAAAUCUGCTT against Clec7a: the z-score is -0.531 (inactive).

For GGAUCUAGAACAGAAAAUGTT against Stat3, the z-score was -1.55 (inactive).

As for GGCUUUUAUAGCUAAGGUUTT against Spc25, the z-score is -2.18 (active).

Take GGAGCAGAUACCCUAGCCUTT against Mtx1: the z-score was 0.698 (inactive).

Take GCUUAUGUUAAACCAGAGATT against Syt8: the z-score is 0.0449 (inactive).

In the case of GCUCGAAAACUGAGAGUUATT against Pcdhgb1, the z-score is 3.32 (active).

In the case of “GCAGGUAAGUUAAAUGAUGTT against Ccdc148”, the z-score was 0.961 (inactive).

Regarding GGCUCCAAGCACUAAAUAATT against B130024G19Rik, the z-score was 0.168 (inactive).

As to CGGCACUGACUUAUUGUUCTT against Olfr574, the z-score is 0.886 (inactive).

For the sequence GGCAUGACUGGACUGAAAATT against Ythdf3, the z-score is -0.976 (inactive).

Regarding GGCAUUGCUGACUACAAACTT against Tcn2, the z-score was 2.15 (active).

Regarding GCUAGCAAGUGAGAUGGAGTT against Mbd3l1, the z-score is 1.58 (inactive).

CGAGAAGUACAAAAGGGAGTT against Ccdc103: the z-score is -0.768 (inactive).

Take GGAAUUUUCAAGGAACAAUTT against Il1rapl2: the z-score is -1.8 (inactive).

GGAACUUAAGAACUUUCUATT against Calb1: the z-score was 2.3 (active).

As to GGAGAUCCUCAUUUGUGUGTT against Ftmt, the z-score was -1.99 (inactive).

For CCCAUAUUAAUUAUGGCGUTT against Hadha, the z-score is -0.189 (inactive).

Regarding GCGACCUUAGACAUUUGCATT against Prkrip1, the z-score is -0.652 (inactive).

Take GCAAAUUUUAUCAACCGCATT against Mical3: the z-score is -0.0618 (inactive).

Consider GCCUAACAAUAGUGGAAUUTT against Ms4a13, for which the z-score is 2.76 (active).

Regarding CGGCAACCGGCACUAUAAATT against Pnoc, the z-score is 0.231 (inactive).

As to GGAUUGAAGCAGGCAGCUUTT against Purb, the z-score is -0.787 (inactive).

In the case of GCUAGGAGAACCUACAUACTT against Adcy4, the z-score is -0.368 (inactive).

As to CCGAAUAUCGAGUUCCCAATT against Ceacam20, the z-score was -0.0196 (inactive).

On to GCAGUUACGUUAGUUAAUATT against Plekha1, for which the z-score is 1.1 (inactive).

Turning to GAUAUAAAGCCUUCAACACTT against Olfr912, the z-score was -1.48 (inactive).

As to GGAUAUUGGUGGCACUUUATT against Med6, the z-score was -0.315 (inactive).

On to GGAACCAAGGAUGUGAAAGTT against Rab13, for which the z-score is -2.17 (active).

Regarding GGCCUUUAUUCUAUGCAGUTT against Htr3a, the z-score was 1.59 (inactive).

For the sequence GCCAAUAAUUGUCACACAUTT against Adgrg3, the z-score is 1.94 (inactive).

Regarding CCGACCAUCUGUGGAAAUATT against Samd5, the z-score is 0.227 (inactive).

With GCUUGGAUUGAGCUUUACATT against Pid1, the z-score was 3.53 (active).

As to GGCAACAGUGAAAGAUGAATT against Acnat2, the z-score was 0.0608 (inactive).

For the sequence GGAUUGUGGGUUUAUAUAATT against Olfr835, the z-score is 0.274 (inactive).

Take GGCAUCAAGUCCAUUUUUGTT against Slc12a4: the z-score was 0.108 (inactive).

For GGAGGCUAUUACUGUUUAUTT against Fam107b, the z-score was 0.601 (inactive).

Regarding “GGAACAAGUGUCUGACAGUTT against Emc3”, the z-score is 1.82 (inactive).

In the case of GGUUUGUAUCUUAAAUGCCTT against Tdpoz4, the z-score was 2.88 (active).

Turning to GGUUAUUCUGGUACAGGUUTT against Fndc3a, the z-score was 0.191 (inactive).

Regarding CCUGACAGUAGUUACUAUUTT against Olfr1154, the z-score was -0.945 (inactive).
